This is an account of results in PubChem BioAssay (NCI).

Some test systems named below: NCI-H23 lung; NCI-H226 lung; NCI-H322M lung; NCI-H460 lung; HOP-92 NSCLC; NCI-H522 lung; A549/ATCC NSCLC; 786-0 renal; DU-145 prostate; K-562 leukemia; MALME-3M melanoma; MDA-MB-231 breast; RXF 393 renal; SF-268 CNS; SF-295 CNS; SF-539 CNS; UACC-257 melanoma; M14 melanoma; COLO 205 colon.
Holding throughout (assay): NCI-60 one-dose screen, 48 h (100 = growth as untreated, 0 = no growth, -100 = all killed)
Common to all, as to settings: 10 µM unless noted

About 83,000 compounds went through this panel and 20% of them were active in at least one assay; those are over-represented in the sample as a whole.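 Compound tested at a single concentration for 48 hours in 96-well plates; a percent growth value below 10 was scored as active.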 Values without a mark were called inactive. Active and inactive are the calls of the source.

Consider `COc1cccc2nc(Nc3cccc(NC(=O)c4ccc(N5CCN(C)CC5)c(C(F)(F)F)c4)c3)ccc12`, for which the growth was 62.6% in the experiment with NCI-H23 lung; 43.2% in the experiment on NCI-H226 lung; 42.6% in the experiment with NCI-H322M lung; -9.94% (active) with NCI-H460 lung; 13% in the experiment on HOP-92 NSCLC; -14.2% (active) in the experiment on NCI-H522 lung. The growth with A549/ATCC NSCLC is 25.3%; in the experiment on 786-0 renal, -57.8% (active); in the experiment with DU-145 prostate it was 29.4%; in the experiment with K-562 leukemia, -49.1% (active); in the experiment with MALME-3M melanoma, -10.5% (active); in the experiment with MDA-MB-231 breast it was 29.5%. The growth is -2.23% (active) with RXF 393 renal; 35.5% in the experiment with SF-268 CNS; -0.464% (active) in the experiment on SF-295 CNS; -27.9% (active) with SF-539 CNS; -21.9% (active) with UACC-257 melanoma; 10.1% with M14 melanoma.

Consider `COc1ccc(C(=O)C(CN(C)C)c2ccccc2)cc1` (centres undefined), for which the growth was 13.2% in the experiment on NCI-H23 lung; 71.5% in the experiment on NCI-H226 lung; 96% with NCI-H322M lung; 47.7% with NCI-H460 lung; -73.9% (active) in the experiment with NCI-H522 lung; 72.6% in the experiment on A549/ATCC NSCLC. Besides, the growth in the experiment on 786-0 renal is -36.2% (active); in the experiment on COLO 205 colon it was 22.8%; in the experiment on K-562 leukemia, 12.6%; in the experiment with MALME-3M melanoma, 45%; in the experiment on MDA-MB-231 breast it was 33.4%; in the experiment with RXF 393 renal it was 18.6%. Also, the growth in the experiment with SF-295 CNS is 54.3%; with SF-539 CNS, 14.2%; with UACC-257 melanoma, 2.45% (active); in the experiment on M14 melanoma it was -63% (active).

For the molecule `O=C(Nc1ccc2[nH]c3ccccc3c2c1)c1ccccc1Cl`, the growth is 67.7% in the experiment with NCI-H23 lung; 81.1% with NCI-H226 lung; 56.4% in the experiment with NCI-H322M lung; 22.5% in the experiment with NCI-H460 lung; 76.1% in the experiment on HOP-92 NSCLC; 15.7% in the experiment with NCI-H522 lung. Besides, the growth is 40.5% in the experiment on A549/ATCC NSCLC; 62.1% in the experiment on 786-0 renal; 14% in the experiment on COLO 205 colon; 75% in the experiment with DU-145 prostate; 10% (active) in the experiment with K-562 leukemia; 35.3% with MALME-3M melanoma. Further, the growth in the experiment on MDA-MB-231 breast was 40.3%; in the experiment with RXF 393 renal, 26.5%; in the experiment on SF-268 CNS, 63%; with SF-295 CNS it was 10.7%; with SF-539 CNS it was 51.7%; in the experiment with UACC-257 melanoma, 83.1%. In addition, the growth with M14 melanoma is 26.2%.

For the molecule `Cc1ccc(NC(=O)c2[nH]c(SCCN(C)C)nc2-c2ccc(F)cc2)cc1Nc1ccc2ncn(C)c(=O)c2c1`, the growth in the experiment on NCI-H23 lung is 42.1%; in the experiment on NCI-H226 lung, 63.9%; in the experiment with NCI-H322M lung, 67%; with NCI-H460 lung it was 56.3%; in the experiment with HOP-92 NSCLC it was 38.7%; in the experiment with NCI-H522 lung, 69.5%. In addition, the growth is 40.3% in the experiment with A549/ATCC NSCLC; 72.8% in the experiment on 786-0 renal; 14.5% in the experiment with COLO 205 colon; 80.1% in the experiment with DU-145 prostate; 40.2% in the experiment on K-562 leukemia; -12.8% (active) in the experiment on MALME-3M melanoma. For the same molecule, the growth with MDA-MB-231 breast is 40.6%; in the experiment with RXF 393 renal it was 71.5%; in the experiment on SF-268 CNS it was 71.1%; with SF-295 CNS it was 82.9%; in the experiment with SF-539 CNS, 65%; in the experiment on UACC-257 melanoma, 22%. In addition, the growth in the experiment on M14 melanoma is 2.94% (active).

`CC(C)CC(NC(=O)OCC1c2ccccc2-c2ccccc21)C(=O)O` (centres undefined): the growth in the experiment with NCI-H23 lung was 101%; in the experiment with NCI-H226 lung it was 102%; in the experiment on NCI-H322M lung, 101%; in the experiment on NCI-H460 lung, 115%; in the experiment on HOP-92 NSCLC, 96.2%; in the experiment on NCI-H522 lung it was 96.6%. Besides, the growth with A549/ATCC NSCLC is 95.1%; in the experiment on 786-0 renal, 98%; in the experiment on COLO 205 colon it was 111%; with DU-145 prostate, 116%; with K-562 leukemia, 116%; in the experiment on MALME-3M melanoma, 109%. Besides, the growth with MDA-MB-231 breast is 103%; with RXF 393 renal, 103%; with SF-268 CNS, 112%; with SF-295 CNS, 77.2%; in the experiment on SF-539 CNS, 104%; with UACC-257 melanoma it was 102%. The growth with M14 melanoma is 105%.

Consider `Cc1ccc(N=CNN=C(N)N)cc1`, for which the growth in the experiment with NCI-H23 lung was 106%; in the experiment on NCI-H226 lung, 92%; with NCI-H322M lung, 111%; in the experiment on NCI-H460 lung it was 120%; in the experiment on HOP-92 NSCLC, 109%; in the experiment on NCI-H522 lung, 95.4%. For the same molecule, the growth in the experiment with A549/ATCC NSCLC is 100%; with 786-0 renal, 115%; in the experiment on COLO 205 colon, 113%; in the experiment with DU-145 prostate, 113%; with K-562 leukemia it was 87.8%; in the experiment with MALME-3M melanoma, 114%. The growth with MDA-MB-231 breast is 118%; with RXF 393 renal, 110%; in the experiment with SF-268 CNS it was 105%; in the experiment on SF-539 CNS, 94.8%; in the experiment with UACC-257 melanoma it was 97.4%; in the experiment with M14 melanoma, 103%.

Regarding `CC1=NOCC(=O)N1`, the growth in the experiment with NCI-H23 lung is 106%; in the experiment on NCI-H226 lung, 102%; in the experiment with NCI-H322M lung, 111%; with NCI-H460 lung, 107%; in the experiment on HOP-92 NSCLC it was 96%; in the experiment with NCI-H522 lung, 92.8%. Moreover, the growth in the experiment with A549/ATCC NSCLC was 89.7%; with 786-0 renal, 101%; with COLO 205 colon, 108%; in the experiment with DU-145 prostate, 111%; in the experiment with K-562 leukemia it was 92.1%; with MALME-3M melanoma, 117%. Also, the growth in the experiment on MDA-MB-231 breast was 102%; in the experiment with RXF 393 renal, 103%; in the experiment with SF-268 CNS it was 107%; with SF-295 CNS, 87.7%; with SF-539 CNS it was 99.3%; in the experiment with UACC-257 melanoma it was 101%. Besides, the growth with M14 melanoma is 103%.

Consider `Cn1c(=O)c2[nH]c(Cc3ccc4c(c3)OCO4)nc2n(C)c1=O`, for which the growth in the experiment with NCI-H23 lung is 99.8%; with NCI-H226 lung, 99.4%; in the experiment with NCI-H322M lung, 109%; with NCI-H460 lung it was 102%; in the experiment on HOP-92 NSCLC, 71.4%; in the experiment with NCI-H522 lung, 103%. The growth is 97% in the experiment with A549/ATCC NSCLC; 111% in the experiment on 786-0 renal; 109% in the experiment on COLO 205 colon; 115% in the experiment on DU-145 prostate; 108% with K-562 leukemia; 126% in the experiment on MALME-3M melanoma. Besides, the growth is 123% in the experiment with MDA-MB-231 breast; 108% in the experiment on RXF 393 renal; 104% in the experiment with SF-295 CNS; 94.8% with SF-539 CNS; 111% in the experiment with UACC-257 melanoma; 107% in the experiment with M14 melanoma.

For `COc1ccc(-n2nc(C(=O)NCC(=O)Nc3nc4cc(OC)ccc4s3)c3ccccc3c2=O)cc1`, the growth in the experiment with NCI-H23 lung was 19.5%; in the experiment with NCI-H226 lung, -11.1% (active); in the experiment with NCI-H322M lung it was 31.4%; with NCI-H460 lung, 1.04% (active); with HOP-92 NSCLC it was -34.9% (active); with NCI-H522 lung it was -9.83% (active). For the same molecule, the growth in the experiment on A549/ATCC NSCLC is 0.477% (active); with 786-0 renal, 20.4%; with COLO 205 colon it was 32.7%; in the experiment on DU-145 prostate it was -28.9% (active); with K-562 leukemia, 73.9%; in the experiment on MALME-3M melanoma it was -13.8% (active). Also, the growth with MDA-MB-231 breast was -13.6% (active); in the experiment on RXF 393 renal, -38.1% (active); with SF-268 CNS, -13.6% (active); with SF-539 CNS it was -93% (active); in the experiment on UACC-257 melanoma it was -4.82% (active); in the experiment with M14 melanoma, 44.3%.
